Data from paper PMC7862700, “An all-to-all approach to the identification of sequence-specific readers for epigenetic DNA modifications on cytosine”.

Tests used:
Test in all cases: DAPPL (digital affinity profiling via proximity ligation, sequencing); 10 mM Tris-HCl pH 7.5, 50 mM NaCl, 1 mM DTT, 4% glycerol, room temperature, 30 min; GST-TFs on glutathione beads, 16-mer random dsDNA library, 0.1% formaldehyde crosslink after washing; high values mean tight binding
Conditions in all cases: protein: recombinant; tags: N-terminal GST; dsDNA, one strand shown
[1] = molecular target: T1, FEV (Homo sapiens, UniProt Q99581 1-238)
T1 sequence: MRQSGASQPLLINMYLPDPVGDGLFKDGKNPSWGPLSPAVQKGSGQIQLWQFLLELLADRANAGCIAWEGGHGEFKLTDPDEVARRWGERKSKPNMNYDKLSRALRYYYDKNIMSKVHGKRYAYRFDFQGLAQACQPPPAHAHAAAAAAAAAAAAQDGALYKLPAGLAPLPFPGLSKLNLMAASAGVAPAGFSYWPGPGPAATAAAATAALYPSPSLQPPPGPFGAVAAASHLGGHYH
In short: (§1)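 The binding signal reported is, for every hexamer, its read frequency for a factor over its read frequency for the tag-only sample. Reads came from pools of yeast-expressed, GST-fused human transcription factors on glutathione beads, barcoded with DNA and mixed with that sample, which were incubated with 200 nmole of a random double-stranded 16-mer DNA library in Tris/NaCl/DTT/glycerol buffer at room temperature for 30 min. After washing, the pools were crosslinked with 0.1% formaldehyde, proximity-ligated with BsaI/T4 ligase for 1 h at 37 °C, PCR-amplified and sequenced on an Illumina NextSeq500.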

[2] = molecular target: ETV5 (Homo sapiens, UniProt P41161 1-510)
In short: as §1

[3] = molecular target: T2, SPIC (Homo sapiens, UniProt Q8N5J4 1-248)
T2 sequence: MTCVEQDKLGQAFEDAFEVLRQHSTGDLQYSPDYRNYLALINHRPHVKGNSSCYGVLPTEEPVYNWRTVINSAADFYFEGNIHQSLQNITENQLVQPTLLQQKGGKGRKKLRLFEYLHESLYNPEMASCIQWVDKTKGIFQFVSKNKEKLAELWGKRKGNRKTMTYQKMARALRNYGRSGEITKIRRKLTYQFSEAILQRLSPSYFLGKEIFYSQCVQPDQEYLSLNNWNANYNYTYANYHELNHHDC
In short: as §1

[4] = molecular target: ELF4 (Homo sapiens, UniProt Q99607 1-663)
In short: as §1

[5] = molecular target: T3, ELK4 (Homo sapiens, UniProt P28324-2 1-405)
T3 sequence: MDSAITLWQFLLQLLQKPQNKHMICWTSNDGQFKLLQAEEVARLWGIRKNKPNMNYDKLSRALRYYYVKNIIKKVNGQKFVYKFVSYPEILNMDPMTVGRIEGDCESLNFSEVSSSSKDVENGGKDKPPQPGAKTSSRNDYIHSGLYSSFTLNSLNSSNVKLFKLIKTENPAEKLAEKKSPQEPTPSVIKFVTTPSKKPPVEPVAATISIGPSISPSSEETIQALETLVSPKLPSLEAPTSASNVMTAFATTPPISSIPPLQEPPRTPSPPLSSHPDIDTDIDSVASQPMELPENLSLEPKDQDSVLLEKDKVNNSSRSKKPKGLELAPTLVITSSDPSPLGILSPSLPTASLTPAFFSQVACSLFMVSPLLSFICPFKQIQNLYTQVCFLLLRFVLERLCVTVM
In short: as §1

[6] = molecular target: T4, ETV2 (Homo sapiens, UniProt O00321 1-342)
T4 sequence: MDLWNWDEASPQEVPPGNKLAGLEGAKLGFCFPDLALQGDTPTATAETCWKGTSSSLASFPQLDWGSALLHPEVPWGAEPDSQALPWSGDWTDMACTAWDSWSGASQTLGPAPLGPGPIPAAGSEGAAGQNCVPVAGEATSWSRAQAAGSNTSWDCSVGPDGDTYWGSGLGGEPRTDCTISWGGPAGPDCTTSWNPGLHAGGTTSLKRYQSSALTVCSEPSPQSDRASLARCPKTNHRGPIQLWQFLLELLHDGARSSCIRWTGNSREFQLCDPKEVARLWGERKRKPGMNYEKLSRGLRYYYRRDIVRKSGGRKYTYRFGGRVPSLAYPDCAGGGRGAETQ
In short: as §1

[7] = molecular target: T5, ELF3 (Homo sapiens, UniProt P78545 1-371)
T5 sequence: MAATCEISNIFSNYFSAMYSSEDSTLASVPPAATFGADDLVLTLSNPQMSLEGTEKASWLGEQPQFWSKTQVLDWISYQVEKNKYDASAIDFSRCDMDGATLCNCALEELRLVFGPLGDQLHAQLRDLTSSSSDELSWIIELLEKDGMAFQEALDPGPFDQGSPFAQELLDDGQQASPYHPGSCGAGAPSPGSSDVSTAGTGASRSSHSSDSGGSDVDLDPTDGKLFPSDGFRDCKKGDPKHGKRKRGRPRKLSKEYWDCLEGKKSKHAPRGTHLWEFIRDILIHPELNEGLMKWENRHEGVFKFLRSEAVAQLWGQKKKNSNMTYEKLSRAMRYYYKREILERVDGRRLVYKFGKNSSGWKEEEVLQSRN
In short: as §1

[8] = molecular target: ETV1 (Homo sapiens, UniProt P50549 1-477)
In short: as §1

[9] = molecular target: T6, ERF (Homo sapiens, UniProt P50548 1-548)
T6 sequence: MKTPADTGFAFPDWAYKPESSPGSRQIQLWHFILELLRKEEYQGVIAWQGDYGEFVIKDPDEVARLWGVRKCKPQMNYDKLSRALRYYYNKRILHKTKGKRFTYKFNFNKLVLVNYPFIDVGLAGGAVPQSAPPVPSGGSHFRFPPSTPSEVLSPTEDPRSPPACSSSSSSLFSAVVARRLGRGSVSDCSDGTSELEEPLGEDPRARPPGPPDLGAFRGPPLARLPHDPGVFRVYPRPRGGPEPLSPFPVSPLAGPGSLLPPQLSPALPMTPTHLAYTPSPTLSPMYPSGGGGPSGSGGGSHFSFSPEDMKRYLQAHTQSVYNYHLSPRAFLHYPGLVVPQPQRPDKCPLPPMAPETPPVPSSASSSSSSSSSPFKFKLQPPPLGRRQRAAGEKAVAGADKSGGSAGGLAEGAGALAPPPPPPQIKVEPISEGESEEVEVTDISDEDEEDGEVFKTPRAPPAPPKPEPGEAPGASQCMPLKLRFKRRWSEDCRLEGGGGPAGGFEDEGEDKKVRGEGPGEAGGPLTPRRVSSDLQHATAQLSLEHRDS
In short: as §1

[10] = molecular target: T7, ETV3L (Homo sapiens, UniProt Q6ZN32 1-361)
T7 sequence: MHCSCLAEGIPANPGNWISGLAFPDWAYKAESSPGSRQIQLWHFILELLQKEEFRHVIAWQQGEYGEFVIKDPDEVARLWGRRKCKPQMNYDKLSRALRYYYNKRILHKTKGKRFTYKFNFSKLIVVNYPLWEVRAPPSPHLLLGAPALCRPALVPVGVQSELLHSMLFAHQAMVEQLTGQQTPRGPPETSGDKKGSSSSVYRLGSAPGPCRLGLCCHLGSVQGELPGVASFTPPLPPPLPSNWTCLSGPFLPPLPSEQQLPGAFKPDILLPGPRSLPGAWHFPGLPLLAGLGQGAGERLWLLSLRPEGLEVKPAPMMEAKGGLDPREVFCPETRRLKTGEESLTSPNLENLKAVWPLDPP
In short: as §1

[11] = molecular target: T8, ETS2 (Homo sapiens, UniProt P15036 1-469)
T8 sequence: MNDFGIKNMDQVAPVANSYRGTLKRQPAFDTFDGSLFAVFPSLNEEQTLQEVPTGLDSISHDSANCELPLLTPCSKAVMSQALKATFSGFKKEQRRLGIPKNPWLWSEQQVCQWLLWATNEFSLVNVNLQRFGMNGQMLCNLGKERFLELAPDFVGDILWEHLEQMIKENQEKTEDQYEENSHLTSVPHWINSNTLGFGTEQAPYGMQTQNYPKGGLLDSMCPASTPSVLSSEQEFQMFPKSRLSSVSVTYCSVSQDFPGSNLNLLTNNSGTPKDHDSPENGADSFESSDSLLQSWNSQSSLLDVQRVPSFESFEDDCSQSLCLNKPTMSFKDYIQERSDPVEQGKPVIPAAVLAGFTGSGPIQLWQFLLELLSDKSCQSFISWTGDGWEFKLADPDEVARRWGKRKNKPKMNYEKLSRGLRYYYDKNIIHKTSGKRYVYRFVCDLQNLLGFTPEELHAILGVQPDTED
In short: as §1

[12] = molecular target: T9, SPDEF (Homo sapiens, UniProt O95238 1-335)
T9 sequence: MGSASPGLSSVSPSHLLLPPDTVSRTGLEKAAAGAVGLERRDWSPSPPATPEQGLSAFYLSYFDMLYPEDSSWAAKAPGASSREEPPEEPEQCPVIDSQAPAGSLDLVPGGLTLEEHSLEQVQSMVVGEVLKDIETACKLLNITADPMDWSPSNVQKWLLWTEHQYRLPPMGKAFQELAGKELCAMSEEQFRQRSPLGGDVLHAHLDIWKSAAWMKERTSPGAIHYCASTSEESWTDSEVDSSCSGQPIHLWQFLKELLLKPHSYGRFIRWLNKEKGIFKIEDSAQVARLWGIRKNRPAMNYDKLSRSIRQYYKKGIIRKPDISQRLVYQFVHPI
In short: as §1

[13] = molecular target: T10, ETV7 (Homo sapiens, UniProt Q9Y603 1-341)
T10 sequence: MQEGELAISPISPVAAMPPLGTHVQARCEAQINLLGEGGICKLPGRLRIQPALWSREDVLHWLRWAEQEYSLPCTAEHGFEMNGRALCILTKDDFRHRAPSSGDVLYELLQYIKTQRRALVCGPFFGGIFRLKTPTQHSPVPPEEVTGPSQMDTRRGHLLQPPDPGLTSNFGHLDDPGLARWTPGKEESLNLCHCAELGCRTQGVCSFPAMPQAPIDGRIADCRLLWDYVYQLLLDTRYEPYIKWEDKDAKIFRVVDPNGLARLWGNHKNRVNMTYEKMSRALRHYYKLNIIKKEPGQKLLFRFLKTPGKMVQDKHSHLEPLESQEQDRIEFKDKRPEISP
In short: as §1

[14] = molecular target: T11, ELF5 (Homo sapiens, UniProt Q9UKW6-2 1-255)
T11 sequence: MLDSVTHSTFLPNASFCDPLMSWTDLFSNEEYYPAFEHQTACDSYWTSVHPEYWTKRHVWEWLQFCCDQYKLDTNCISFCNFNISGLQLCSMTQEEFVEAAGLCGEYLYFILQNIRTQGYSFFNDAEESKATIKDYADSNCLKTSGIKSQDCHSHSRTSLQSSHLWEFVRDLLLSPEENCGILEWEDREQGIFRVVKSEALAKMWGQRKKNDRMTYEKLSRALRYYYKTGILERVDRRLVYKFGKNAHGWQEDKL
In short: as §1

[15] = molecular target: T12, ETV3 (Homo sapiens, UniProt P41162-2 1-143)
T12 sequence: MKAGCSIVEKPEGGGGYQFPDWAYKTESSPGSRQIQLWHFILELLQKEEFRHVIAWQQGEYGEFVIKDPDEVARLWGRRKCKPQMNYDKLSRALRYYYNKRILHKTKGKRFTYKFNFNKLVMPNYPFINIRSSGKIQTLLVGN
In short: as §1

[16] = molecular target: ETV6 (Homo sapiens, UniProt P41212 1-452)
In short: as §1

ETV5, sequence (P41161 whole entry): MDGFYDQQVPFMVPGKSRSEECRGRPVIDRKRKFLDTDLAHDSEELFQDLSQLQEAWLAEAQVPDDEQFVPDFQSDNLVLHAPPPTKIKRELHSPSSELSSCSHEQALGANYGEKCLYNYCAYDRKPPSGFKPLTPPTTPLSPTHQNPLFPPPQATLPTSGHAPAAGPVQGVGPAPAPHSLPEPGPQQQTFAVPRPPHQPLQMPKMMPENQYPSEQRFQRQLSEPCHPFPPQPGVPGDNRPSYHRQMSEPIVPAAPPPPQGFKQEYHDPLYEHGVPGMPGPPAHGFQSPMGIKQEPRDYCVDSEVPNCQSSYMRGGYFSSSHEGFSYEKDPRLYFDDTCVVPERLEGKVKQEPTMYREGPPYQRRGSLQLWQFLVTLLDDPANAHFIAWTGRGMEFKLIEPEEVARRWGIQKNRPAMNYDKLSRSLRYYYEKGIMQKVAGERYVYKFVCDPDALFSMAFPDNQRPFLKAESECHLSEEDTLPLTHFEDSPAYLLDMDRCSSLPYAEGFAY
ETV1, sequence (P50549 whole entry): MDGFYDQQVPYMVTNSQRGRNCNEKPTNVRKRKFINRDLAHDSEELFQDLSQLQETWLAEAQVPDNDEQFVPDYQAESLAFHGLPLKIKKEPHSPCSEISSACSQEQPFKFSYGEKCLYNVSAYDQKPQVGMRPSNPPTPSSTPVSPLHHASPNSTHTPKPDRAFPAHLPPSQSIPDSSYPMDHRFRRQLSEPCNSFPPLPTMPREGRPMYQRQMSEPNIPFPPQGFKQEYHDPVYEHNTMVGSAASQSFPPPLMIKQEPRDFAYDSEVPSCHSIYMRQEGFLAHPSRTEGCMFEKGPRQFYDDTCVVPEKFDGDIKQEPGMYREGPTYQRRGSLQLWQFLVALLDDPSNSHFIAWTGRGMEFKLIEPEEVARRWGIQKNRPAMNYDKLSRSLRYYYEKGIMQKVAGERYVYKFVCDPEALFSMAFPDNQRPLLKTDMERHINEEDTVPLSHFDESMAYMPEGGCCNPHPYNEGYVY
ELF4, sequence (Q99607 whole entry): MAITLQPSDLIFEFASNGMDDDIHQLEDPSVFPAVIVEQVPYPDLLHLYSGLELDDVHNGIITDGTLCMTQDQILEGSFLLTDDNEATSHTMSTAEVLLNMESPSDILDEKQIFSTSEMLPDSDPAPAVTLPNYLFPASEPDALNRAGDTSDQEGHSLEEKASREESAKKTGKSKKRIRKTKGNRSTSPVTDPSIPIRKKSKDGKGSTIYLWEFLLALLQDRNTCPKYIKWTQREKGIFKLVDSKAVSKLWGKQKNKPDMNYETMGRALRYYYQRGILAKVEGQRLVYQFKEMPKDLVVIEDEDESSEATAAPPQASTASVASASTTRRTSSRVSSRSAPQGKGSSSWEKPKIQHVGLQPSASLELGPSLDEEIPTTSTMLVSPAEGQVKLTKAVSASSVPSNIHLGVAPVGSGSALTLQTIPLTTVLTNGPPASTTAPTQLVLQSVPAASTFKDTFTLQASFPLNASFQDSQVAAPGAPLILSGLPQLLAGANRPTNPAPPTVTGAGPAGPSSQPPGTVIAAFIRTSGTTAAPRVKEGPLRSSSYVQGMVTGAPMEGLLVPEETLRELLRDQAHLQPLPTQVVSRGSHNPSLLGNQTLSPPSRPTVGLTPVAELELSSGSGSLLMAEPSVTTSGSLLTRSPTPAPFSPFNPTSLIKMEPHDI
ETV6, sequence (P41212 whole entry): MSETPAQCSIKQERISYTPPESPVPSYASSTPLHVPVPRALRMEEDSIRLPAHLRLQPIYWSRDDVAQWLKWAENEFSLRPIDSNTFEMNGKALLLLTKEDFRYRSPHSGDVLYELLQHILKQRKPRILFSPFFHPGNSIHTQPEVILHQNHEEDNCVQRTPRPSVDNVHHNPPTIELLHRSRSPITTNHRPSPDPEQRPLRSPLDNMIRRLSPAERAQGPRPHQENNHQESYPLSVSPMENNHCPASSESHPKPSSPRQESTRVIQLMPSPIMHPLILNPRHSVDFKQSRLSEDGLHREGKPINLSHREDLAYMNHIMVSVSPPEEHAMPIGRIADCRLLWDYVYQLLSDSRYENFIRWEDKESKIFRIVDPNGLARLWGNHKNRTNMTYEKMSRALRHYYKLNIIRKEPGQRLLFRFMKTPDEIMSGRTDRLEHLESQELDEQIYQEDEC

Row | Sequence | binding signal [1] | binding signal [2] | binding signal [3] | binding signal [4] | binding signal [5] | binding signal [6] | binding signal [7] | binding signal [8] | binding signal [9] | binding signal [10] | binding signal [11] | binding signal [12] | binding signal [13] | binding signal [14] | binding signal [15] | binding signal [16]
1 | CGGATA | 2.83 fold enrichment (6-mer frequency, TF over GST control) | 1.34 fold enrichment (6-mer frequency, TF over GST control) | 1.2 fold enrichment (6-mer frequency, TF over GST control) | 1.03 fold enrichment (6-mer frequency, TF over GST control) | 1.16 fold enrichment (6-mer frequency, TF over GST control) | 1.23 fold enrichment (6-mer frequency, TF over GST control) | 1.31 fold enrichment (6-mer frequency, TF over GST control) | 1.26 fold enrichment (6-mer frequency, TF over GST control) | 1.17 fold enrichment (6-mer frequency, TF over GST control) | 1.13 fold enrichment (6-mer frequency, TF over GST control) | 1.3 fold enrichment (6-mer frequency, TF over GST control) | 1.93 fold enrichment (6-mer frequency, TF over GST control) | 1.09 fold enrichment (6-mer frequency, TF over GST control) | 1.37 fold enrichment (6-mer frequency, TF over GST control) | 1.33 fold enrichment (6-mer frequency, TF over GST control) | 1.21 fold enrichment (6-mer frequency, TF over GST control)
2 | CATGGT | 1.08 fold enrichment (6-mer frequency, TF over GST control) | 1.24 fold enrichment (6-mer frequency, TF over GST control) | 1.39 fold enrichment (6-mer frequency, TF over GST control) | 1.32 fold enrichment (6-mer frequency, TF over GST control) | 1.32 fold enrichment (6-mer frequency, TF over GST control) | 1.13 fold enrichment (6-mer frequency, TF over GST control) | 1.35 fold enrichment (6-mer frequency, TF over GST control) | 1.29 fold enrichment (6-mer frequency, TF over GST control) | 1.24 fold enrichment (6-mer frequency, TF over GST control) | 1.27 fold enrichment (6-mer frequency, TF over GST control) | 1.25 fold enrichment (6-mer frequency, TF over GST control) | 1.13 fold enrichment (6-mer frequency, TF over GST control) | 1.16 fold enrichment (6-mer frequency, TF over GST control) | 1.16 fold enrichment (6-mer frequency, TF over GST control) | 1.25 fold enrichment (6-mer frequency, TF over GST control) | 1.2 fold enrichment (6-mer frequency, TF over GST control)
